Assays:
[1] = molecular target: Tyrosine-protein kinase SYK (Homo sapiens) (UniProt P43405); settings: at 10 µM
[2] = molecular target: T1, Mitogen-activated protein kinase kinase kinase 7 (Homo sapiens) (UniProt O43318); settings: at 10 µM
T1 sequence (whole entry): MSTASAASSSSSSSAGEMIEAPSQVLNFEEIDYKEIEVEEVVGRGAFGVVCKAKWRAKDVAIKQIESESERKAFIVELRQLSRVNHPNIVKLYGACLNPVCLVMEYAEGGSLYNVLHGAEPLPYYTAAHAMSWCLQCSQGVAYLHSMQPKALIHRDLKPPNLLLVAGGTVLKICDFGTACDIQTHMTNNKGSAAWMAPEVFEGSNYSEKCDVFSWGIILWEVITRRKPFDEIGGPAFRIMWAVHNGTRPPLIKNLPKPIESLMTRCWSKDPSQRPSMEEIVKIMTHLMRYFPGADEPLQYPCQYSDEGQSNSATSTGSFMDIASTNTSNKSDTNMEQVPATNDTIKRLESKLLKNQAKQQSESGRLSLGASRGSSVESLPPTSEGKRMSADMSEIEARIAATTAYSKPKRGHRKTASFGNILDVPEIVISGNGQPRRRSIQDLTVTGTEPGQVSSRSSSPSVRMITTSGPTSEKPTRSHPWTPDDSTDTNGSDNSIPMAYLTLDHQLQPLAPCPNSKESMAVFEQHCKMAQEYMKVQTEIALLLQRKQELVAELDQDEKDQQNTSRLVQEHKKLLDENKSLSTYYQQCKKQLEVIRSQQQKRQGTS

[3] = molecular target: T2, Serine/threonine-protein kinase TAO1 (Homo sapiens) (UniProt Q7L7X3); settings: at 1 µM
T2 sequence (whole entry): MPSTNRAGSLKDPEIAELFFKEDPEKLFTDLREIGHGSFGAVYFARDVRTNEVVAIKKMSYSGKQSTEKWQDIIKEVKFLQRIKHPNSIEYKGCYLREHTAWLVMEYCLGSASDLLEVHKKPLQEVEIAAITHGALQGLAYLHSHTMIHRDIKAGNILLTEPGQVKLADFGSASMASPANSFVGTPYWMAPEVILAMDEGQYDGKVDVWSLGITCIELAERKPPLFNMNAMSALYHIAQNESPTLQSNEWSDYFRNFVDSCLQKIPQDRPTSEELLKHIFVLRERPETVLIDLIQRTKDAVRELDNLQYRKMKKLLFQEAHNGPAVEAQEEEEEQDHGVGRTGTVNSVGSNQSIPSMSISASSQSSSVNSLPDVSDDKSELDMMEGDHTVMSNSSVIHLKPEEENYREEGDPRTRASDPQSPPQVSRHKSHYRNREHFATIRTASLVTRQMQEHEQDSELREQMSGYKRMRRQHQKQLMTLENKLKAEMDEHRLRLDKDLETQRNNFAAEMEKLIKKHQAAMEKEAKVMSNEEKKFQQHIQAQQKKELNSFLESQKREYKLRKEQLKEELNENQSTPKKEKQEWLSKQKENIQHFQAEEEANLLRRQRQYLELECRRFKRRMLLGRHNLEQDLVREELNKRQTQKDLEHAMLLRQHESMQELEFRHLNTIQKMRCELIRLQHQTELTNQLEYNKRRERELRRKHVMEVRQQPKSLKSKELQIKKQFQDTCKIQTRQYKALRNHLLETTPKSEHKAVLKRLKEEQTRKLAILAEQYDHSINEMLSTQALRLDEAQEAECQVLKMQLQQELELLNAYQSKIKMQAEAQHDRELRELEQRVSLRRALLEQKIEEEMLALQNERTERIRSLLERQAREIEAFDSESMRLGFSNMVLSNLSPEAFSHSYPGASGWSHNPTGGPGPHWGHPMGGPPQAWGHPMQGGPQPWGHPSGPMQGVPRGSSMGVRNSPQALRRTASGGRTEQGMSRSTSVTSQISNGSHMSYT

[4] = molecular target: T2, Serine/threonine-protein kinase TAO1 (Homo sapiens); settings: at 10 µM
[5] = molecular target: T3, Serine/threonine-protein kinase TAO2 (Homo sapiens) (UniProt Q9UL54); settings: at 10 µM
T3 sequence (whole entry): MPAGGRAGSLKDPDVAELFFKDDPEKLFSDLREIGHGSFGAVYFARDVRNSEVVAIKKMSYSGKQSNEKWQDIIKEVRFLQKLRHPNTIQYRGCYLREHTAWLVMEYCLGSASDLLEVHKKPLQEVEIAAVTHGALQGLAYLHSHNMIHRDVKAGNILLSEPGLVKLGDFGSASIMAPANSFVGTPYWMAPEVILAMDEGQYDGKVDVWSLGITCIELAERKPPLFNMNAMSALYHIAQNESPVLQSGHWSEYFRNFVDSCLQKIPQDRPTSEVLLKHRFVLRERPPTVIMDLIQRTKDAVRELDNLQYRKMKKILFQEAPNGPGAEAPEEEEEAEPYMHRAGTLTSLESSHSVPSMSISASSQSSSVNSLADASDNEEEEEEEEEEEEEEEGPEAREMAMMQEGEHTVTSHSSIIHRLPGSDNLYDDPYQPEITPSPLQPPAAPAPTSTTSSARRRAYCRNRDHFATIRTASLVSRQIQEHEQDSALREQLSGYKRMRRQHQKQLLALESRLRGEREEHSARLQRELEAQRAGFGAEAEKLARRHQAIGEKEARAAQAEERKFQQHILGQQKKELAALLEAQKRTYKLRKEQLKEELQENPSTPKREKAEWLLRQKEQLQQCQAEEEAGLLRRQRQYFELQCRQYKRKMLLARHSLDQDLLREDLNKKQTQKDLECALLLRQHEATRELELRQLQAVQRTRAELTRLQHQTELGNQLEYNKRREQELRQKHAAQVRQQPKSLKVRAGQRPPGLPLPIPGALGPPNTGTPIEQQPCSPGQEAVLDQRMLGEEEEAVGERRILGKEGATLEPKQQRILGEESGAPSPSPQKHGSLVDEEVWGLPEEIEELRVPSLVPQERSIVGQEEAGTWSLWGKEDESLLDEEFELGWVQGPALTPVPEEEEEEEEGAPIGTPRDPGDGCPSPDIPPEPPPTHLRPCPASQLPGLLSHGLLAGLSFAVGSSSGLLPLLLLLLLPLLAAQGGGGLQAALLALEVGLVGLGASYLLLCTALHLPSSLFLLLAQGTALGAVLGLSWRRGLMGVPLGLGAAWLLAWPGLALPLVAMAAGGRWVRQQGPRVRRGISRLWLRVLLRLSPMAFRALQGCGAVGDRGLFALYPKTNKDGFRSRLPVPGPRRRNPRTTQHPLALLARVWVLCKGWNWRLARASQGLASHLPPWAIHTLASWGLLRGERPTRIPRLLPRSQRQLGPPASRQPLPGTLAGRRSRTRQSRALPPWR

[6] = molecular target: T4, Serine/threonine-protein kinase TAO3 (Homo sapiens) (UniProt Q9H2K8); settings: at 1 µM
T4 sequence (whole entry): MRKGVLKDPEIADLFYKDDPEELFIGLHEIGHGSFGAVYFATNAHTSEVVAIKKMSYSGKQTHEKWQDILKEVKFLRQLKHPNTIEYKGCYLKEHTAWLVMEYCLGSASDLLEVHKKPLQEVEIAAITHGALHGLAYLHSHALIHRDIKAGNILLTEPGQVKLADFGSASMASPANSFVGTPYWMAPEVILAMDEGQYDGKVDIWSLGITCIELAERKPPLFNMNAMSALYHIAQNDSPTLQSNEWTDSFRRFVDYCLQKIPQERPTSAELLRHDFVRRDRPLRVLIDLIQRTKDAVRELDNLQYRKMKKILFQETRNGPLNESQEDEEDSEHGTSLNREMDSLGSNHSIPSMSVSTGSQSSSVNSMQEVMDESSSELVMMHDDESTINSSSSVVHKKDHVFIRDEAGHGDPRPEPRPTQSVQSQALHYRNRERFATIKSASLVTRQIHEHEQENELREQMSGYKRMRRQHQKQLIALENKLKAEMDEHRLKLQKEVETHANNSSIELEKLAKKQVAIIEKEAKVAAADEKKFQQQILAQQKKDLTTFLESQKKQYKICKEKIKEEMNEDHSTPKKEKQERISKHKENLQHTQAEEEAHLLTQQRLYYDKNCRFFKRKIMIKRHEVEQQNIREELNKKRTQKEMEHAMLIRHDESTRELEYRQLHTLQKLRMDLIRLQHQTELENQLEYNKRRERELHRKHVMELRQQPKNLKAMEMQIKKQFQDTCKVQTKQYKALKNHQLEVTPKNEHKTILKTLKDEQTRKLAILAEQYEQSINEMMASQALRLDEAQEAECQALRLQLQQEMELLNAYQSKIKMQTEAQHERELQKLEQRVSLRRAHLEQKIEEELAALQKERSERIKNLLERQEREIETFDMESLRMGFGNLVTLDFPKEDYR

[7] = molecular target: T4, Serine/threonine-protein kinase TAO3 (Homo sapiens); settings: at 10 µM
[8] = molecular target: T5, Serine/threonine-protein kinase TBK1 (Homo sapiens) (UniProt Q9UHD2); settings: at 1 µM
T5 sequence (whole entry): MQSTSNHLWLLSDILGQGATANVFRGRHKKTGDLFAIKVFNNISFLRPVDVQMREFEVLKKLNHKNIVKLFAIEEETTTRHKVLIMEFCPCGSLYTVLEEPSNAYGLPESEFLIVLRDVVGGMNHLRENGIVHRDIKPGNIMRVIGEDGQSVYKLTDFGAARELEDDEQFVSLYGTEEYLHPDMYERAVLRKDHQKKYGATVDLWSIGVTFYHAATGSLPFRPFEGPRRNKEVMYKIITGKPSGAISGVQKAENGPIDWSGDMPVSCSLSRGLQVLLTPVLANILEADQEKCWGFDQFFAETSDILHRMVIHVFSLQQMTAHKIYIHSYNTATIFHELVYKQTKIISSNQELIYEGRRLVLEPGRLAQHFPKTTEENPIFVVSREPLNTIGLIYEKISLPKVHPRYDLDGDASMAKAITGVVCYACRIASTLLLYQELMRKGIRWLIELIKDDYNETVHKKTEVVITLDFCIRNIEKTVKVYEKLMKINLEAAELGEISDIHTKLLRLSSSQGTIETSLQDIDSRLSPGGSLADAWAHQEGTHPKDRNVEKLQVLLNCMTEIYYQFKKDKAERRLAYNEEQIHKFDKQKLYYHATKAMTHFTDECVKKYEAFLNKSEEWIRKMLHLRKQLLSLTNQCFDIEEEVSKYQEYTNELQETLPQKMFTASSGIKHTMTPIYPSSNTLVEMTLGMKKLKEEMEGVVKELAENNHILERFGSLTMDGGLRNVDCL

**Q.** What does the source list for `Nc1ncnc2c1c(-c1ccc(Oc3ccccc3)cc1)cn2C1CCCC1`?
**A.** residual activity [1]: 59%; residual activity [2]: 81%; residual activity [3]: 94%; residual activity [4]: 81%; residual activity [5]: 77%; residual activity [6]: 92%; residual activity [7]: 77%; residual activity [8]: 61%

Reference: ChEMBL document CHEMBL2218924, “A broad activity screen in support of a chemogenomic map for kinase signalling research and drug discovery” (Biochem J, 2013)
